This is an account of results in PubChem BioAssay.

A short description of assay [1]: apoptosome-driven caspase-3 activation blockers – biochemical, fluorescence, DEVD-Rh110, 20 µM, confirmation (AID 504614).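 Note: plate controls were DMSO wells for no effect and DEVD-CHO caspase inhibitor control wells for full effect.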 Particulars: reconstituted apoptosome, caspase-3 DEVD-Rh110 fluorescence; at 20 µM; stronger effect = higher value.
Assay [2] in a line: detection-step artefacts after completed caspase reaction – biochemical, fluorescence, Rh110, 20 µM, artefact control for Apaf-1 inhibitor project, confirmation (AID 504615;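 active = signal rise of 40% or more at 20 µM, treated as a fluorescence artifact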). The conditions noted are these: quenched caspase reaction, at 20 µM, stronger effect = higher value.
The nature of assay [3]: fluorescence interference of Apaf-1 inhibitor hits, dose response, artefact control for Apaf-1 inhibitor project (AID 588538; call rule not given here). Particulars: fluorescence interference counterscreen, Apaf-1 assay format. Background: A counterscreen serves to expose hits that act by an unwanted route or on another target.
Assay [4] can be described thus: Brca1-Bard1 BiLC signal decrease – luminescence, single concentration, counter-screen for Mdm2/MdmX interaction inhibitor project, confirmation (AID 504668; call rule not given here). The conditions noted are these: Brca1/Bard1 bimolecular luciferase complementation counterscreen, at 8 µM, stronger effect = higher value.
A short description of assay [5]: inhibition of PEG-3 promoter luciferase signal – cell-based, HeLa, luciferase reporter, single concentration, confirmation (AID 602417;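 active = at 20 µM dose, 40% or more inhibition averaged across four replicates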). The conditions noted are these: HeLa PEG-Prom luciferase reporter, luminescence, overnight; at 20 µM; stronger effect = higher value.
The target of assay [6] is PEG-3 (UniProt Q6IN02). Kind of assay: inhibition of PEG-3 promoter-driven reporter – cell-based, HeLa, luciferase, CREF/GAPDH counter-screen panel, dose response (AID 624167). Particulars: CREF/GAPDH counter-screens; HeLa PEG-Prom luciferase reporter, overnight, run 1, dose range 1, at 100 µM (top of the series) unless noted.
The target of assay [7] is PEG-3 (UniProt Q6IN02). Described as above. Particulars: CREF/GAPDH counter-screens; HeLa PEG-Prom luciferase reporter, overnight, run 2, dose range 1, at 100 µM (top of the series) unless noted.

Structures are written as SMILES. The list shows a part of the results. Calls of active or inactive are those of the source.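 Rule for the calls, unless noted: active = mean inhibition of at least 40% at 20 µM; inactive = the rest.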

Sequence of PEG-3 (Q6IN02 whole entry, looked up): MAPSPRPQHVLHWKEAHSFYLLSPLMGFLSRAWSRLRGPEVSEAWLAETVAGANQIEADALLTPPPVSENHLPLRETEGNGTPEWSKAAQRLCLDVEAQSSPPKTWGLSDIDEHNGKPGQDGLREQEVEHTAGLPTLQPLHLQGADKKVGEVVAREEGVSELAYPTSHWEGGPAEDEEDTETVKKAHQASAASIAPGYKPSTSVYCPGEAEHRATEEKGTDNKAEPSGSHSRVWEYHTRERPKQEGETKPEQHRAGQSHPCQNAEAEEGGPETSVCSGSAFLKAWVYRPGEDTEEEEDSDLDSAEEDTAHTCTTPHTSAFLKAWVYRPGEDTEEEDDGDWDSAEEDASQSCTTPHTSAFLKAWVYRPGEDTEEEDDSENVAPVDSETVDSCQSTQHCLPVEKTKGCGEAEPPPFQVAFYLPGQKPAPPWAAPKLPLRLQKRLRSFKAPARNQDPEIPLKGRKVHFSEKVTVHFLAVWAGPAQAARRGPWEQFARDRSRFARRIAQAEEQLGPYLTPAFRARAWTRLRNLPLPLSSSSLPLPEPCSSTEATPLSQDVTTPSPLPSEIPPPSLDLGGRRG

On to `COc1ccc(S(=O)(=O)/N=C2\C=C(NS(=O)(=O)c3ccccc3)C(=O)c3ccccc32)cc1`, for which, in assay [1], the inhibition was 52.3% (active). Also, the activation (fluorescence interference) in assay [2] was -7.09% (inactive). Further, the IC50 in assay [3] is > 100 µM (inactive).
Regarding `CCOc1c(Br)cc(/C=C2\C(=O)N(CCC#N)N=C2C)cc1OC`, the inhibition in assay [1] was 13.1% (inactive). In addition, in assay [2], the activation (fluorescence interference) was 1.73% (inactive).
The corresponding values for `CCN(CC)CCOc1ccc2c(c1)C(=NNC(=O)c1ccccn1)c1cc(OCCN(CC)CC)ccc1-2` are 56.1% (active) and 15.8% (inactive).
Taken in the same sequence, the figures for `Cc1c(-c2nn(C)c(=O)c3ccccc23)oc2ccc(F)cc2c1=O` were 77.4% (active) and 2.5% (inactive).
For `CCCCCCCCCCOC(=O)Cn1c(COc2cccc(OC)c2)[n+](C)c2ccccc21`, the inhibition in assay [1] was 74.8% (active); in assay [4], 31.2% (active). Also, the activation (fluorescence interference) in assay [2] is 23% (inactive). The IC50 in assay [3] is > 100 µM (inactive).
As for `Cc1[nH]n(-c2ccccc2)c(=O)c1/C=N/NC(=O)c1ccoc1C`, the inhibition in assay [1] was 62% (active). The activation (fluorescence interference) in assay [2] is -3.23% (inactive). Further, the IC50 in assay [3] was > 100 µM (inactive).
As to `Cc1cc(C)n(-c2nc(SCC(=O)N3CCCC3)c3c4c(sc3n2)CCCC4)n1`, the inhibition in assay [1] was 26.4% (inactive). In assay [2], the activation (fluorescence interference) was 8.64% (inactive).
The corresponding values for `COc1ccc(-c2nc3cc(C)ccn3c2NC2CCCCC2)cc1SC1CCCCC1` are 15.6% (inactive) and -1.22% (inactive).
The corresponding values for `COc1ccc2sc(-c3ccccc3OC)c(-c3ccc(OCCN4CCCC4)cc3)c2c1` are 27.1% (inactive) and 6.49% (inactive).
Taken in the same sequence, the figures for `CCOC(=O)N1CCC(c2cc(=O)n(-c3ccccc3)[nH]2)CC1` were 32.4% (inactive) and 8.7% (inactive).
Turning to `C=CCC[C@H](Cc1ccc(F)cc1)C(=O)OC[C@@H](NC(=O)[C@@H](CC=C)CC(=O)N[C@H](CO)Cc1ccccc1)C(C)(C)C`, the inhibition in assay [1] is 14.6% (inactive). In addition, in assay [2], the activation (fluorescence interference) is 3.46% (inactive).
In the case of `CN(C)S(=O)(=O)c1ccc2oc(SCC(=O)Nc3ccccc3F)nc2c1`, in assay [1], the inhibition was 77.8% (active). For the same molecule, the activation (fluorescence interference) in assay [2] is 10.6% (inactive). The IC50 in assay [3] was > 100 µM (inactive).
For `c1ccc(C[C@H]2CNCCN2CCC23CC4CC(CC(C4)C2)C3)cc1`, the inhibition in assay [1] was 1.61% (inactive). For the same molecule, in assay [2], the activation (fluorescence interference) was -3.75% (inactive).
Taken in the same sequence, the figures for `C=CCn1c(N)c(C(=O)OCC(C)C)c2nc3ccccc3nc21` were 19.4% (inactive) and 12% (inactive).
`CCCCCCc1cc2cc(-c3nnc(-c4ccccc4)o3)c(=O)oc2cc1O`: the inhibition in assay [1] is 76% (active). For the same molecule, the activation (fluorescence interference) in assay [2] is 7.27% (inactive). Also, in assay [3], the IC50 was > 100 µM (inactive).
In the case of `Nc1ccc2nn(-c3ccc(Cl)cc3)nc2c1`, the inhibition in assay [1] is 35.8% (inactive). Also, in assay [2], the activation (fluorescence interference) was 0.47% (inactive).
Taken in the same sequence, the figures for `O=C(CN1CCN(S(=O)(=O)c2ccc3ccccc3c2)CC1)NC(=O)NC1CCCCC1` were 26.3% (inactive) and 20% (inactive).
The corresponding values for `C(=N/Nc1cc(N2CCOCC2)nc(N2CCOCC2)n1)/c1ccccc1` are 27.8% (inactive) and 2.85% (inactive).
Consider `C[C@@H](CN1CCC[C@H]1CN1C(N)=NC[C@@H]1Cc1ccccc1)N1C[C@@H](Cc2ccccc2)N(CCCC2CCCC2)C1=N`, for which, in assay [1], the inhibition is 11.8% (inactive). In assay [2], the activation (fluorescence interference) was 7.13% (inactive).
Taken in the same sequence, the figures for `COCC(C)OC(=O)c1c(N)n(CCCN2CCOCC2)c2nc3ccccc3nc12` (stereo not given) were 12.4% (inactive) and 0.94% (inactive).
As to `CCCCNC(=O)C(C)N(CCN(C)C)C(=O)CCCCCN1C(=O)NC(c2ccc(Cl)cc2)C(C(=O)OCc2ccccc2)=C1C` (stereo not given), the inhibition is 22.9% (inactive) in assay [1]; 27.8% (active) in assay [4]; 99.7% (active) in assay [5]; 102% in assay [6]; 101% in assay [7]. Moreover, the activation (fluorescence interference) in assay [2] is -179% (inactive).
On to `O=C(N/N=C\c1cccnc1)c1cc(-c2ccccc2)nc2c(Cl)cccc12`, for which, in assay [1], the inhibition is 11.8% (inactive). Further, in assay [2], the activation (fluorescence interference) was 2.87% (inactive).
With `O=C(Cc1cc(=O)[nH][nH]1)N/N=C/c1ccccc1[N+](=O)[O-]`, in assay [1], the inhibition is 5.01% (inactive). Moreover, in assay [2], the activation (fluorescence interference) was 0.43% (inactive).
The corresponding values for `c1ccc(CSc2nnc(-c3ccco3)c(-c3ccco3)n2)cc1` are 29.4% (inactive) and 6.26% (inactive).
Take `O=C(CCNS(=O)(=O)c1ccccc1)NCCSc1ccc(Br)cc1`: in assay [1], the inhibition is 40% (active). Also, the activation (fluorescence interference) in assay [2] is 5.12% (inactive). The IC50 in assay [3] was > 100 µM (inactive).
As to `NC[C@H](Cc1ccccc1)NCCc1cc(C(F)(F)F)cc(C(F)(F)F)c1`, the inhibition in assay [1] was 17.2% (inactive). Besides, in assay [2], the activation (fluorescence interference) was 11.5% (inactive).
The corresponding values for `O=C1Nc2ccc([N+](=O)[O-])cc2C1=Nc1cccc(CO)c1` are 39.8% (inactive) and -4.07% (inactive).
Taken in the same sequence, the figures for `O=C(O)c1cc(Cl)c(Cl)cc1C(=O)Nc1cccc2ncccc12` were 1.69% (inactive) and -4.02% (inactive).
Taken in the same sequence, the figures for `CCOC(=O)C1CCN(C(=O)c2cccc(S(=O)(=O)N(CC)c3ccccc3)c2)CC1` were 27.8% (inactive) and 5.38% (inactive).
On to `O=C(COc1ccc(F)cc1Cl)Nc1nc(-c2ccccn2)cs1`, for which the inhibition in assay [4] is 33.8% (active).

By inhibition is commonly meant the drop in the measured response relative to a control, in per cent. A word on the IC50: it is the concentration needed to halve the response being measured.
